Results filed as inconclusive are left out. Active and inactive are the calls of the source. The call rests on the fitted dose curve; in most records, active means well fitted inhibition curve with a large enough effect; inconclusive means small, poorly fitted or top-dose-only effect; inactive means flat fitted curve, though single readings scatter. Bridge positions count the residues as written; N and C are the ends. Square brackets hold non-standard residues; d marks the D form. Peptide text beside a SMILES is read from it. * marks the point of attachment. Ileψ(thiazoline)Cys = CC[C@H](C)[C@H](N)C1=N[C@H](C(=O)*)CS1; d(aIle) = CC[C@H](C)[C@@H](N)C(=O)O; dOrn = NCCC[C@@H](N)C(=O)O

The test system of the first test is CP194. The test is described as follows: qHTS profiling for inhibitors of Plasmodium falciparum proliferation (AID 504749).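 Further: 0% = DMSO vehicle and full inhibition = artemisinin control; nearly all actives have a fitted effect of over 60% in size.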 To be noted: P. falciparum in erythrocytes, SYBR Green DNA, 72 h; series mostly up to 12.8 µM; activity, negative = inhibition: at the top concentration. The gist of the method: (§1)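 Fluorescence of SYBR Green-bound parasite DNA, read at 485/535 nm, served as the growth measure. Infected erythrocytes were cultured with compound 72 h; artemisinin (0.29 uM) and DMSO wells defined the normalization range.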
(Quantitative high-throughput screening tests each substance at several concentrations.)
Regarding `C[C@H](CCC(=O)O)[C@H]1CC[C@@H]2[C@@H]3[C@@H](O)C[C@H]4C[C@@H](O)CC[C@@]4(C)[C@H]3CC[C@@]21C`, the “activity, negative = inhibition” value is -2.41% (inactive).

Take `CCC(=O)OCC(=O)[C@@]1(OC(=O)CC)[C@H](C)C[C@@H]2[C@@H]3[C@H]([C@@H](O)C[C@@]21C)[C@]1(C)C=CC(=O)C=C1C[C@@H]3Cl`: the “activity, negative = inhibition” value was -15.5% (inactive).

As to `C[C@H](C(=O)O)c1cccc(Oc2ccccc2)c1`, the “activity, negative = inhibition” value was -3.11% (inactive).

`CC1(C)[C@@H](OC(=O)CCC(=O)O)CC[C@@]2(C)[C@H]1CC[C@@]1(C)[C@H]2C(=O)C=C2[C@H]3C[C@](C)(C(=O)O)CC[C@]3(C)CC[C@@]21C`: the “activity, negative = inhibition” value was -1.3% (inactive).

Turning to `CCOC(=O)O[C@@H](C)OC(=O)[C@@H]1N2C(=O)[C@@H](NC(=O)[C@@H](N)c3ccccc3)[C@H]2SC1(C)C`, the “activity, negative = inhibition” value is 2.33% (inactive).

For the compound `Cc1ccsc1/C=C\C1=NCCCN1C`, the “activity, negative = inhibition” value was -0.373% (inactive).

Consider `Cc1cccc(CN2CCN([C@@H](c3ccccc3)c3ccc(Cl)cc3)CC2)c1`, for which the “activity, negative = inhibition” value was -14.5% (inactive).

Regarding `C#C[C@]1(O)CC[C@@H]2[C@H]3CCC4=CCCC[C@@H]4[C@@H]3CC[C@@]21C`, the “activity, negative = inhibition” value was 0.0149% (inactive).

On to `CC[C@H](C)[C@H](N)C1=N[C@H](C(=O)N[C@@H](CC(C)C)C(=O)N[C@@H](CCC(=O)O)C(=O)N[C@@H](C(=O)N[C@H]2CCCCNC(=O)[C@@H](CC(N)=O)NC(=O)[C@@H](CC(=O)O)NC(=O)[C@@H](Cc3cnc[nH]3)NC(=O)[C@@H](Cc3ccccc3)NC(=O)[C@@H]([C@@H](C)CC)NC(=O)[C@@H](CCCN)NC2=O)[C@@H](C)CC)CS1` ({Ileψ(thiazoline)Cys}-LE[d(aIle)]K[dOrn][d(aIle)][dF][dH][dD][dN]; lactam 4-C), for which the “activity, negative = inhibition” value was 6.1% (inactive).

As for `O=C(O)COCCN1CCN([C@@H](c2ccccc2)c2ccc(Cl)cc2)CC1`, the “activity, negative = inhibition” value is 3.62% (inactive).

With `CCN(CC)CCOC(=O)[C@@H](Cc1cccc2ccccc12)C[C@@H]1CCCO1`, the “activity, negative = inhibition” value is -10.6% (inactive).

Turning to `CC[C@H](CO)NCCN[C@@H](CC)CO`, the “activity, negative = inhibition” value is -0.706% (inactive).

The test system of a further test is CP201. Described as above. To be noted: P. falciparum in erythrocytes, SYBR Green DNA, 72 h; series mostly up to 12.8 µM; activity, negative = inhibition: at the top concentration. The gist of the method: as §1
As to `CN1CCO[C@H](c2ccccc2)c2ccccc2C1`, the “activity, negative = inhibition” value is -11.3% (inactive).

For `C[C@H](CCC(=O)O)[C@H]1CC[C@@H]2[C@@H]3[C@@H](O)C[C@H]4C[C@@H](O)CC[C@@]4(C)[C@H]3CC[C@@]21C`, the “activity, negative = inhibition” value was -4.11% (inactive).

As for `CN(C/C=C\c1ccccc1)Cc1cccc2ccccc12`, the “activity, negative = inhibition” value was -5.47% [at 28.7 µM] (inactive).

On to `CCC(=O)OCC(=O)[C@@]1(OC(=O)CC)[C@H](C)C[C@@H]2[C@@H]3[C@H]([C@@H](O)C[C@@]21C)[C@]1(C)C=CC(=O)C=C1C[C@@H]3Cl`, for which the “activity, negative = inhibition” value is -0.568% (inactive).

With `C[C@H](C(=O)O)c1cccc(Oc2ccccc2)c1`, the “activity, negative = inhibition” value was -0.551% (inactive).

`CC1(C)[C@@H](OC(=O)CCC(=O)O)CC[C@@]2(C)[C@H]1CC[C@@]1(C)[C@H]2C(=O)C=C2[C@H]3C[C@](C)(C(=O)O)CC[C@]3(C)CC[C@@]21C`: the “activity, negative = inhibition” value was -2.15% (inactive).

For the compound `CCOC(=O)O[C@@H](C)OC(=O)[C@@H]1N2C(=O)[C@@H](NC(=O)[C@@H](N)c3ccccc3)[C@H]2SC1(C)C`, the “activity, negative = inhibition” value was -0.966% (inactive).

As for `Cc1ccsc1/C=C\C1=NCCCN1C`, the “activity, negative = inhibition” value was -0.0062% (inactive).

Take `Cc1cccc(CN2CCN([C@@H](c3ccccc3)c3ccc(Cl)cc3)CC2)c1`: the “activity, negative = inhibition” value was -8.68% (inactive).

Take `C#C[C@]1(O)CC[C@@H]2[C@H]3CCC4=CCCC[C@@H]4[C@@H]3CC[C@@]21C`: the “activity, negative = inhibition” value is 0.314% (inactive).

For `CC[C@H](C)[C@H](N)C1=N[C@H](C(=O)N[C@@H](CC(C)C)C(=O)N[C@@H](CCC(=O)O)C(=O)N[C@@H](C(=O)N[C@H]2CCCCNC(=O)[C@@H](CC(N)=O)NC(=O)[C@@H](CC(=O)O)NC(=O)[C@@H](Cc3cnc[nH]3)NC(=O)[C@@H](Cc3ccccc3)NC(=O)[C@@H]([C@@H](C)CC)NC(=O)[C@@H](CCCN)NC2=O)[C@@H](C)CC)CS1` ({Ileψ(thiazoline)Cys}-LE[d(aIle)]K[dOrn][d(aIle)][dF][dH][dD][dN]; lactam 4-C), the “activity, negative = inhibition” value is -5.99% (inactive).

Regarding `O=C(O)COCCN1CCN([C@@H](c2ccccc2)c2ccc(Cl)cc2)CC1`, the “activity, negative = inhibition” value is -5.25% (inactive).

For the compound `CCN(CC)CCOC(=O)[C@@H](Cc1cccc2ccccc12)C[C@@H]1CCCO1`, the “activity, negative = inhibition” value was -14.8% (inactive).

Consider `C[C@@H](CNC1CCCCC1)OC(=O)c1ccccc1`, for which the “activity, negative = inhibition” value is -12.1% (inactive).

Regarding `CC[C@H](CO)NCCN[C@@H](CC)CO`, the “activity, negative = inhibition” value is 0.247% (inactive).

Values taken from PubChem BioAssay (NCATS).
